Only a selection was taken, and hits are over-represented in it overall.
Pf Dd2 growth: blocks in vitro growth of P. falciparum Dd2 | P. falciparum Dd2 growth, SYBR Green, 72 h | Potency, µM (doses to about 28.9 µM), usual class: inhibitors | hit rate 4.3% among 120,000 | AID 1347417; active = well fitted inhibition curve with a large enough effect; also: nearly all actives have a fitted effect of over 65% in size
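Readout: SYBR Green fluorescence, 485 nm excitation, 535 nm emission, after ~16 h lysis at 37C. Before that, Dd2-infected red cells (2.5% hematocrit) grew 72 h with compound, 29 uM top final concentration.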
Of the large screens only hits and unclear results are named; the others gave an inactive call.

COc1ccc(C(=O)NC2CCN(c3cn[nH]c(=O)c3)CC2)cc1	none
COc1ccccc1C(=O)N1CCc2nc(C)nc(-c3ccc(Cl)cc3)c2C1	none
c1ccc(-c2ccc3ncc(Nc4ncccn4)n3n2)cc1	none
COc1cc2c(cc1OC)C(CNC(=O)c1ccc(Cl)cc1)N(C(=O)Nc1cccc(F)c1)CC2 (configuration not stated)	none
CN1CCN(c2nc3c(c(=O)[nH]2)CCN(Cc2ccc(Cl)c(F)c2)CC3)CC1	none
COCCN1CCN(C[C@@H]2C=C(C)[C@H](Cc3nnc(COc4ccc(F)cc4)o3)C[C@H]2C(C)C)CC1	Pf Dd2 growth 5µM
O=C(CSc1nc2c([nH]c3ccccc32)c(=O)n1-c1ccccc1)Nc1ccccc1C(F)(F)F	none
CCCN1C(=O)C(CC(=O)N2CCCC2)Sc2ncccc21 (configuration not stated)	none
CCOCC(=O)N1CCC(N2C(=O)CCC2C(=O)NCc2ccccc2)CC1 (configuration not stated)	none
O=C(c1ccco1)N1CCN(C(=O)c2cnn(-c3cccc(F)c3)c2C2CCNCC2)CC1	none
CC(C)Oc1ccc2c(NC(=O)c3ncc(F)cc3F)nn(CC(F)(F)F)c2c1	none
COc1ccc(NC(=O)Cn2cnc3sc(C)c(S(=O)(=O)N4CCN(C)CC4)c3c2=O)cc1Cl	none
O=c1[nH]c2cccnc2n1C1CC1	none
O=[S+]1([O-])NC2(CCN(CC3CCCCC3)C2)CNc2ccccc21 (configuration not stated)	none
COCc1cc(N2CCc3onc(-c4cccc5ccccc45)c3C2)ncn1	Pf Dd2 growth 14.1µM
COc1ccc(NC(=O)C2=C(C)Nc3ncnn3C2c2ccccn2)cc1 (configuration not stated)	none
CCCCN(CC)CCNC(=O)C1CCCN(S(=O)(=O)c2cccc3nsnc23)C1 (configuration not stated)	none
CS(=O)(=O)c1ccc(O[C@H]2COCCN(Cc3ccc(-c4ccccc4)cc3)C2)cc1	none
NC1(C(=O)N2CCOC(CC(c3ccccc3)c3ccccc3)C2)CC1 (configuration not stated)	Pf Dd2 growth 10µM
Cc1ccc(C)c(Cn2c3ccccc3c3cnn(CC(=O)NC(C)c4ccccc4)c(=O)c32)c1 (configuration not stated)	none
COc1ccc(C(=O)NCC2c3cc(OC)c(OC)cc3CCN2C(=O)Nc2ccccc2F)cc1 (configuration not stated)	none
O=C(c1nnc(CNCCN2CCCC2)n1-c1ccccc1)N1CCC[C@@H]1C(c1ccccc1)c1ccccc1	none
COc1ccc(OC)c(CCNc2ncnc3onc(-c4ccc(Cl)cc4)c23)c1	Pf Dd2 growth 11µM
O=C(NCc1ccc2c(c1)CCN2C(=O)c1ccccc1)c1ccc(Br)o1	none
COc1ccc(OCC(=O)Nc2cc(-c3cccc(Cl)c3)nn2-c2ccccc2)cc1	none
CS(=O)(=O)NC[C@H]1Cn2c(-c3ccc(F)cc3)cnc2CO1	none
CC(C)C(=O)N1Cc2ccccc2CC2(CCCCN2Cc2cccnc2)C1 (configuration not stated)	Pf Dd2 growth 13µM
COc1ccc(C(C)NC(=O)CN2C(=O)NC3(CCC(C)CC3)C2=O)cc1 (configuration not stated)	none
Cc1noc(-c2cn(C3CCN(C(=O)c4cc5ccccc5[nH]4)CC3)nn2)n1	none
Cc1ccc(NC(=O)N2CCN(c3nnnn3-c3ccccc3)CC2)cc1F	none
O=C(Nc1ccc(F)cc1F)N1CCCC(Cn2c(C3CC3)nc3cccnc32)C1 (configuration not stated)	none
COc1ccc(-c2[nH]nc3nc(-c4cc(OC)c(OC)c(OC)c4)cc(C(=O)O)c23)cc1	none
COc1ccc(NC(=O)C2CCN(S(=O)(=O)c3cc(-c4noc(C)n4)ccc3C)CC2)cc1	Pf Dd2 growth 6.3µM
Cc1nccc(N2CCC3(CC2)CN(CCCN2CCC(N(C)C)C2)C(=O)O3)n1 (configuration not stated)	none
COc1ccc(-n2c(SCCC(C)C)nc3sc4c(c3c2=O)CC(C(C)C)OC4)cc1 (configuration not stated)	none
CC(C)(C)CC(=O)N1CCC(O)(c2csc(CN3CCc4ccccc4C3)n2)CC1	none
Cc1noc(C)c1[S+](=O)([O-])N1CCC2(C1)C(=O)N(Cc1ccccc1)c1ccccc12 (configuration not stated)	none
O=C1COCC2(CN1)CN(c1ccc(Oc3ccccc3)cc1)C2	none
COc1ccc(-c2nc3scc(CCNS(=O)(=O)c4ccccc4F)n3n2)cc1	none
Nc1c(C(=O)Nc2ccc(OC(F)(F)F)cc2)sc2nc(-c3ccncc3)ccc12	none
C#CCN(C)Cc1nc(C2(O)CCN(CC3CC3)CC2)cs1	none
NC1CC(c2cc(NCCN3N=C(c4ccccc4)CCC3=O)ncn2)C1 (configuration not stated)	none
CN1CCN(c2ncc3c(n2)CCN(Cc2ccc(Br)s2)C3)CC1	none
Cc1nc2ncccn2c1C(=O)N1CCC2(CCCN(C)C2=O)C1 (configuration not stated)	none
O=C1CC2(CCN(Cc3ccc(F)cc3)CC2)Oc2ccccc2N1	none
CN(CCCNC(=O)c1cc2c(=O)n(C)c3ccccc3c2s1)Cc1ccccc1	Pf Dd2 growth 10µM
O=C(N[C@H]1C[C@@H](CO)N(Cc2ccsc2)C1)c1cccnc1	none
COC(=O)c1c(NC(=O)COc2ccc(OC)cc2)sc2c1CCC(C)C2 (configuration not stated)	none
COc1ccccc1CC(=O)NCC(=O)N1CCN(c2ccccn2)CC1	none
CNC(=O)[C@@H](c1ccc(OC)cc1)N1CCC[C@H]1C(=O)N1CCC1	none
COc1ccc(S(=O)(=O)N2CCc3c(C(=O)NCc4cccc(F)c4)cccc32)cc1	none
CCCCCSc1nnc2c(n1)[nH]c1c(C)cccc12	Pf Dd2 growth 3.98µM
Cc1ccc(NC(=O)N2CCC3(CC2)C(=O)N(CC(=O)N2CCCC2)CN3c2ccccc2)cc1	Pf Dd2 growth 7.1µM
CC(C)CN1C(=O)c2cccn2CC1C(=O)N1CCN(Cc2ccc3c(c2)OCO3)CC1 (configuration not stated)	none
COc1ccc(-c2nc3scc(CCNC(=O)Cc4ccc(F)cc4)n3n2)cc1	none
COc1ccc(C(=O)N[C@@H]2CN(C(=O)Nc3cccc(C#N)c3)CCC[C@H]2O)cc1	none
COCCN1CCCCCC(O)c2cc(C(=O)NCCCN3CCCc4ccccc43)ccc21 (configuration not stated)	none
COc1ccc(-c2nnc3n2CCN(C(C)=O)C3)cc1	none
CC(=O)N1CCN(Cc2ccc(OCCCN3CCOCC3)cc2)CC1	none
Cc1[nH]c2ccc(F)cc2c1Cc1nc(C2CCOC2)no1 (configuration not stated)	none
CC(C)CCNC(=O)C1c2ccccc2C(=O)N(Cc2ccccc2)C12CCCC2 (configuration not stated)	none
O=C1CC2CCN(C(=O)C3CCCC3)CC2CCN1 (configuration not stated)	none
CCc1nc2c(c(-c3ccc(O)cc3)n1)CN(Cc1ccccc1OC)CC2	none
COc1ccc(C(=O)N2C[C@@H]3OCC(=O)N(Cc4cccnc4)[C@@H]3C2)cc1	none
Cc1cccc(Nc2ncc(NC(=O)c3cccc(F)c3)c(Nc3cccc(C)c3)n2)c1	Pf Dd2 growth 2.2µM
COc1cc(CNCCOc2cccnc2)ccc1OCC(O)CN1CCSCC1 (configuration not stated)	none
COc1ccc(CC(=O)N2Cc3ccccc3CC23CCCN([S+](C)(=O)[O-])C3)cc1 (configuration not stated)	none
O=C(Nc1ccc(-c2nnc3n2CCCC3)cc1)C1CC1	none
O=C1COc2ccc(Nc3ccccc3F)nc2CN1Cc1ccc(F)cc1	none
CCCNc1cc(N2CCC(CCC(=O)NCC3CC3)CC2)ncn1	none
O=C(Nc1cccc(-c2cccc(Cl)c2)c1)C1CCN(Cc2cccc(O)c2)CC1	Pf Dd2 growth 3.98µM
